Screens deposited in PubChem by National Center for Advancing Translational Sciences (NCATS).
Only some compounds are listed: those with a hit (about 7.5% of all), similar ones and a draw of the others.
Rab9 promoter act = activates the Rab9 promoter. Huh7 Rab9 promoter-luciferase reporter, luminescence, 24 h. Potency, µM (doses to about 9.22 µM), without a hit: at the top dose activation, negative = inhibition, usual class: activators. hit rate 2.8% among 320,000. AID 485297; note: % of control where 0% means no effect; nearly all actives have a fitted effect of over 60% in size
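Huh7 reporter line, Rab9 promoter upstream of luciferase. Compound exposure 24 h at 37 °C in reduced-serum medium with 10% FBS. Read-out: luminescence.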
NPC1 promoter act = activators of NPC1 promoter | Potency, µM (top dose mostly 9.22 µM), without a hit: at the top dose activation, most hits filed as activators | AID 485313 | Huh7 NPC1 promoter luciferase reporter, 24 h | hit rate 2.4% among 320,000; note: % of control where 0% means no effect; nearly all actives have a fitted effect of over 60% in size
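NPC1 promoter–luciferase Huh7 cells; 24 h compound; luminescence.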
ELG1 genotox = induces genotoxicity in HEK293T cells with luciferase-tagged ELG1; HEK293T ELG1-luciferase reporter, luminescence, 16 h; Potency, µM (doses to about 46 µM), for inactives: top-dose activity change, positive = activation, usual class: activators; hit rate 1.3% among 330,000; AID 504466; note: % of control where 0% means no effect; nearly all actives have a fitted effect of over 60% in size
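Luminescence read-out: rising ELG1-luciferase signal, reflecting elevated ELG1 protein under genetic stress, flags genotoxic compounds. Cells were treated for 16 hr at 37 °C before ONE-Glo detection.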
SMN2 splice up = enhancers of SMN2 splice variant expression; HEK293 SMN2-luciferase splicing reporter, luminescence, 30-36 h; Potency, µM (titrated, usually from 46.1 µM), inactives show at the highest dose activity change, positive = activation, actives largely listed as activators; hit rate 2.8% among 210,000; AID 1458; note: % of control where 0% means no effect; nearly all actives have a fitted effect of over 55% in size
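HEK293 cells carry an SMN2 […]–luciferase reporter in which exon 7 inclusion puts luciferase in frame. Cells were plated 10-12 h before compound addition, then incubated 30-36 h at 37C. ONE-Glo luminescence was read; sodium butyrate at 4.5 mM final served as control.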
FLuc counter = counter-screen for miR-21 project: firefly luciferase inhibitors or activators | P08659 | purified FLuc, Km substrates, luminescence inhibition | Potency, µM (top dose mostly 57.5 µM), for inactives: at the highest dose activity change, negative = inhibition, usual class: inhibitors | hit rate 6.9% among 360,000;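 note: plate controls were vehicle for no effect and reference inhibitor for full effect; nearly all actives have a fitted effect of over 55% in size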
Target sequence (P08659 whole entry, looked up): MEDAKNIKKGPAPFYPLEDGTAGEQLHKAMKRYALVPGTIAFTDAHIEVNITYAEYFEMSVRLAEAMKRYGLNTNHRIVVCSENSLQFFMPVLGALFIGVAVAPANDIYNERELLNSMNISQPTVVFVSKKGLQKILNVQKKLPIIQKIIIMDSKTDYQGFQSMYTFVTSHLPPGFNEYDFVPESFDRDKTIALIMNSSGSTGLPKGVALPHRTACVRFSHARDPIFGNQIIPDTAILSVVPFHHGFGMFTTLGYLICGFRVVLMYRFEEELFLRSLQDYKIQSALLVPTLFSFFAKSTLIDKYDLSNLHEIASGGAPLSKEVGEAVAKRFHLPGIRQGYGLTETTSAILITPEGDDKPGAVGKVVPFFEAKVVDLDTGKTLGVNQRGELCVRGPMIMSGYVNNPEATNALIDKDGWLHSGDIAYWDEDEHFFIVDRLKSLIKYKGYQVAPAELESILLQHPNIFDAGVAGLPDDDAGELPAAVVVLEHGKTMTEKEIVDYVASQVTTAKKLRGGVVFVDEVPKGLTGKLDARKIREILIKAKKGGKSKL
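Purified P. pyralis luciferase (10nM final) with 10uM D-luciferin and 10uM ATP (Km levels) in 50mM Tris acetate pH 7.5, 10mM Mg acetate, 0.01% Tween-20, 0.05% BSA; qHTS 6-point titration, ~60 µM downward; luminescence read.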
* marks the source's active call; other numbers are inactive results; ? = inconclusive; . = no result shown; [ ] = another dose, or the depositor's remark. Calls come from the whole dose curve; as a rule, active = well fitted curve in the direction sought with a large enough effect; inconclusive = small, poorly fitted or top-dose-only effect, or another doubt; inactive = no such curve, though single readings can be large; an effect the other way counts as inactive or inconclusive. Potency is the fitted concentration of half-maximal effect.

SMILES	Rab9 promoter act	NPC1 promoter act	ELG1 genotox	SMN2 splice up	FLuc counter
COc1ccc(C(=O)NCc2nnc(SCC(=O)N3CCCCC3)o2)cc1	2%	-6%	0%	-3%	-1%
CC(C)c1ccc(/C=N/N2CCN(c3ccccn3)CC2)cc1	?	?	3%	.	?
Cc1ccc(-c2nn(-c3cccc(F)c3)cc2CN2CCN(c3ccccn3)CC2)o1	-16%	-1%	-9%	.	?
Cc1ccc(C(=O)NNc2c3ccccc3nc3ccccc23)cc1	-5%	-4%	-28%	.	?
CCCSc1nnc(N)s1	-6%	-2%	-4%	-6%	0%
CC(C)C(NC(=O)C1CCCCC1)C(=O)Nc1ccc2c(c1)OCCO2 (configuration not stated)	2µM*	1.1µM*	?	36%	6µM*
CCCCCOc1ccc(CSc2ncn[nH]2)cc1	2.5µM*	?	?	11µM*	12µM*
O=C(Nc1ccc(N2CCCC2)c(Cl)c1)c1cccc(-c2cc3ccccc3oc2=O)c1	2%	-2%	-1%	-7%	?
CC1Oc2ccccc2C=C1/C=N/NC(=O)c1ccncc1 (configuration not stated)	-2%	0%	0%	.	17µM*
Cc1cccc(Oc2ccc(NC(=O)c3ccccc3C(=O)O)cc2)c1	-5%	2%	5%	.	21µM*
COc1cc(-c2noc(-c3ccc(NCC4CCCO4)c([N+](=O)[O-])c3)n2)cc(OC)c1OC (configuration not stated)	.	.	.	.	21µM*
Cc1ccccc1CNC(=O)CCC(=O)N1CC2CCCN2c2ccccc21 (configuration not stated)	.	.	.	.	-8%
Cc1c(O)ccc(C(=O)COc2ccccc2F)c1O	5%	15%	?	-17%	21µM*
CC(=O)Nc1ccc(Nc2cc(C)nc3c(-c4ccccc4)cnn23)cc1	?	?	1.5µM*	-33%	5.4µM*
Cc1cc(Cl)ccc1OCCCC(=O)N1CCCCC1	?	?	?	5%	21µM*
O=C(CNC(=O)c1cccs1)OCc1c(F)cccc1Cl	-1%	0%	?	.	15µM*
CCc1ccc(OCC(=O)O/N=C(\N)c2ccccn2)cc1	3.2µM*	3.2µM*	7.3µM*	.	9.5µM*
COc1ccc(-c2cc(C(=O)N3CCCc4ccccc43)no2)cc1OC	1%	-3%	-2%	-6%	?
Cc1cccc(NC(=O)c2cnn(-c3ccccc3)c2C)c1C	4µM*	2.8µM*	?	.	?
COc1ccc(-c2cc(C(=O)N3CCN(c4ccccc4)CC3)c3ccccc3n2)cc1OC	-2%	-3%	-15%	25%	15µM*
COc1ccc(C(=O)/C=C/c2cn(CC(O)CN3CCCCCC3)c3ccccc23)cc1OC (configuration not stated)	.	.	.	-1%	?
CC(C)CNC(=S)Nc1ccc(S(N)(=O)=O)cc1	-2%	-4%	-1%	7%	-9%
CC1CCc2c(sc(NC(=O)c3cccs3)c2C(=O)O)C1 (configuration not stated)	26%[1.84 µM]	19%	-5%	.	6.7µM*
Cc1cccc(C(=O)Nc2ccc(S(=O)(=O)Nc3nc(C)cc(C)n3)cc2)c1	5%	8%	1%	.	2%
COc1cc2cc3c(N)c(C(=O)NCc4ccco4)sc3nc2cc1OC	?	?	?	.	11µM*
SMILES	Rab9 promoter act	NPC1 promoter act	ELG1 genotox	SMN2 splice up	FLuc counter
O=C(/C=C/c1ccco1)NC(=S)Nc1ccccc1	?	28%	10%	.	27µM*
COc1ccccc1C(=O)Nc1nnc(CCc2ccccc2)s1	-17%	-32%	0%	.	?
COc1cc(/C=N/NC(=O)c2ccc3nc[nH]c3c2)cc(OC)c1OC	-7%	-10%	-4%	.	12µM*
CN(C)c1ccc(/C=C/c2ccc3c4ccccc4ccc3[n+]2-c2ccccc2)cc1	-41%	-47%	-4%	-50%	27µM*
CCn1cc2nc(SCC(=O)Nc3ccc(OC)c(OC)c3)n(Cc3ccc(OC)cc3)c(=O)c2n1	8%	-1%	7%	.	17µM*
CCCn1c(NCc2ccccc2NS(=O)(=O)c2ccc(C)cc2)nc2ccccc21	-5%	-8%	-5%	-13%	0%
Cc1cccc(/C(N)=N/OC(=O)c2cccc3ccccc23)c1	4µM*	3.5µM*	15%	.	4.3µM*
CNC[C@@H]1Oc2c(NC(=O)Nc3ccc(F)cc3)cccc2C(=O)N([C@H](C)CO)C[C@@H]1C	.	.	1%	.	.
Cc1ccc(/C=N/N=C2/NC(=O)C(CC(=O)Nc3ccc(Cl)cc3)S2)o1 (configuration not stated)	0%	0%	3%	-6%	0%
NC1=NC(=O)/C(=C/c2ccc(Cl)cc2Cl)S1	12%	-1%	5%	.	-14%
CCCn1c2ccccc2c2nnc(SC(CC)C(=O)Nc3sc4c(c3C#N)CCCC4)nc21 (configuration not stated)	0%	-4%	5%	-10%	2%
Cc1coc2cc3oc(=O)c(CCC(=O)N4CCCCC4)c(C)c3cc12	.	.	.	11%	-20%
COc1ccc(/C=C2\CCC(C3CCCC3)C2=O)cc1 (configuration not stated)	3.5µM*	4µM*	?	.	0.48µM*
O=C(COC(=O)c1cc(C(F)(F)F)cc(C(F)(F)F)c1)NCc1ccc(Cl)cc1	8%	-1%	5%	6%	0%
O=C(Nc1ccc2nc(SCC(=O)N3CCOCC3)sc2c1)c1ccccc1Cl	.	.	.	.	21µM*
O=C1C2C3C=CC(C3)C2C(=O)N1/N=C/c1cc(Br)cc([N+](=O)[O-])c1O (configuration not stated)	-5%	-4%	11%	-16%	19µM*
Cc1ccnc(Nc2nc(-c3ccccc3)cs2)c1	?	1.4µM*	?	.	1.1µM*
O=C(NCc1ccc(Cl)cc1)c1csc(-c2cccnc2)n1	-6%	5%	-8%	.	0%
NS(=O)(=O)c1ccc(NC(=O)c2ccc3c(c2)OCO3)cc1	12%	15%	4%	.	-18%
COc1cccc(C(=O)NC2C(=O)N3C(C(=O)O)=C(COC(C)=O)CSC23)c1 (configuration not stated)	-2%	0%	0%	.	21µM*
COc1ccccc1CC(=O)Nc1cccc2c1CCCC2	-4%	-7%	3%	4.5µM*	-2%
COc1cc(SC)ccc1C(=O)NC(C)C	-4%	-3%	4%	-2%	-4%
COC(=O)CC1COc2ccccc2N1C(=O)c1ccc(Br)cc1 (configuration not stated)	-6%	-3%	-4%	-16%	-4%
Cc1cc(CNC(=O)c2ccc3nc(Cc4ccccc4F)oc3c2)nn1C	3.2µM*	2.8µM*	?	.	11µM*
O=C(Nc1nc2c(s1)CCc1ccccc1-2)c1cccs1	?	?	9%	9%	13µM*
Cc1ccc(-c2csc(NC(=O)c3ccc(F)cc3)c2C(=O)O)cc1	4µM*	?	-6%	.	12µM*
COc1ccc(NC(=O)c2nnn(CC(=O)Nc3ccc4c(c3)OCO4)c2N)c(OC)c1	18%	19%	1%[9.26 µM]	.	1.9µM*
COc1cccc(C(=O)NC(=S)Nc2ccc(N(C)C)cc2)c1	3.5µM*	?	?	11µM*	12µM*
